These results are taken from PubChem BioAssay (NCI).

Among the test systems are T-47D breast; BT-549 breast; MDA-MB-435 melanoma; SW-620 colon; MCF7 breast; HCT-116 colon; HCC-2998 colon; KM12 colon.
Common to all, as to test: NCI-60 one-dose screen, 48 h (100 = growth as untreated, 0 = no growth, -100 = all killed)
What all share (conditions): 10 µM unless noted

About 83,000 compounds went through this panel and 20% of them were active in at least one assay; those are over-represented in the sample as a whole.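 A percent growth of 40 corresponds to 60% growth inhibition; 0 means no net growth; -100 means all cells died. Active threshold: below 10.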 Unmarked numbers belong to inactive results. Activity calls are given as the source filed them.

As to `O=c1ccn(C2CC=C(CO)O2)c(=O)[nH]1` (stereo not given), the growth was 96.5% in the assay with T-47D breast; 106% in the assay on BT-549 breast; 106% in the assay with MDA-MB-435 melanoma; 103% in the assay on SW-620 colon; 92% in the assay with MCF7 breast; 96% in the assay with HCT-116 colon. The growth in the assay on HCC-2998 colon is 123%; in the assay on KM12 colon, 103%.

`CN1C(=O)C(C2=NN(C=O)C(c3ccc(F)cc3)C2)C(=O)N(C)C1=O` (stereo not given): the growth in the assay on T-47D breast is 92.9%; in the assay on BT-549 breast, 102%; in the assay on MDA-MB-435 melanoma, 102%; in the assay with SW-620 colon, 98.8%; with MCF7 breast, 93.4%; in the assay on HCT-116 colon it was 98.7%. Moreover, the growth in the assay on HCC-2998 colon was 97.5%; with KM12 colon, 99.9%.

Turning to `COc1cc(C2=NN(C=O)C(c3cccc(Nc4ccnc5cc(Cl)ccc45)c3)C2)cc(OC)c1OC` (stereo not given), the growth was 63.2% in the assay with T-47D breast; 61.5% in the assay with BT-549 breast; 84.5% in the assay with MDA-MB-435 melanoma; 88.6% in the assay with SW-620 colon; 68.8% in the assay on MCF7 breast; 62.6% in the assay with HCT-116 colon. Also, the growth is 107% with HCC-2998 colon and 91% with KM12 colon.

`CC(C)Sc1nc(Cl)c(C#N)c(-c2ccc(F)cc2)n1`: the growth with T-47D breast is 98.1%; with BT-549 breast, 108%; in the assay with MDA-MB-435 melanoma, 101%; in the assay with SW-620 colon, 72.2%; with MCF7 breast, 96.4%; in the assay with HCT-116 colon it was 62%. Moreover, the growth was 112% with HCC-2998 colon and 107% with KM12 colon.

With `COc1cc(C(=O)c2cc3c(cc2C)OCO3)cc(OC)c1OC`, the growth in the assay with T-47D breast is 58.2%; in the assay with BT-549 breast, 68.3%; with MDA-MB-435 melanoma, -49% (active); in the assay with SW-620 colon it was 25.6%; in the assay on MCF7 breast it was 13.6%; with HCT-116 colon it was 15.9%. In addition, the growth is 10.1% in the assay with HCC-2998 colon and 16.5% in the assay on KM12 colon.

On to `O=C1/C(=C/c2cccc(Cl)c2)CCc2ccccc21`, for which the growth was 101% in the assay with T-47D breast; 102% in the assay on BT-549 breast; 96.6% with MDA-MB-435 melanoma; 56.4% in the assay with SW-620 colon; 50.5% in the assay with MCF7 breast; 93% in the assay with HCT-116 colon. For the same compound, the growth with HCC-2998 colon was 102%; in the assay on KM12 colon, 87.9%.

As to `COC(=O)[C@H](Cc1cnc[nH]1)NC(=O)[C@@H](NC(=O)Nc1cc(C(F)(F)F)cc(C(F)(F)F)c1)C(C)C`, the growth was -63.5% [100 µM] (active) with T-47D breast; -90.7% [100 µM] (active) in the assay with BT-549 breast; -91.1% [100 µM] (active) with MDA-MB-435 melanoma; -48.2% [100 µM] (active) with SW-620 colon; -53.1% [100 µM] (active) with MCF7 breast; -89.5% [100 µM] (active) in the assay on HCT-116 colon. The growth with HCC-2998 colon was -82.2% [100 µM] (active); in the assay with KM12 colon, -94.6% [100 µM] (active).

As for `O=C1/C(=C/c2ccccc2Cl)CCc2ccccc21`, the growth is 105% with T-47D breast; 108% in the assay on BT-549 breast; 95.4% with MDA-MB-435 melanoma; 110% with SW-620 colon; 87.9% in the assay with MCF7 breast; 99.5% in the assay with HCT-116 colon. The growth is 102% in the assay on HCC-2998 colon and 108% in the assay on KM12 colon.

As to `O=C(CSc1nnc(-c2cc(-c3ccccc3)nc3ccccc23)o1)c1ccc(Br)cc1`, the growth in the assay on T-47D breast is 102%; in the assay on BT-549 breast, 96.9%; with MDA-MB-435 melanoma, 104%; in the assay with SW-620 colon it was 107%; with MCF7 breast it was 111%; with HCT-116 colon, 101%. Also, the growth was 113% in the assay with HCC-2998 colon and 107% with KM12 colon.

On to `COc1ccc2c(c1)c(CC(=O)[Se]C)c(C)n2C(=O)c1ccc(Cl)cc1`, for which the growth in the assay on T-47D breast was 80.6%; in the assay on BT-549 breast it was -80.8% (active); with MDA-MB-435 melanoma, -20% (active); in the assay with SW-620 colon, 29.9%; in the assay with MCF7 breast, 16%; in the assay on HCT-116 colon it was 0.342% (active). For the same compound, the figures for the growth in the assay with HCC-2998 colon and in the assay on KM12 colon were 68.8% and 61.6%, respectively.

On to `CSc1nc(-c2ccc(O)cc2O)c2c(=O)[nH]c(Nc3ccc(S(=O)(=O)Nc4nc(C)cc(C)n4)cc3)nc2n1`, for which the growth in the assay on T-47D breast was 91.5%; with BT-549 breast it was 87.1%; in the assay on MDA-MB-435 melanoma it was 196%; in the assay with SW-620 colon, 108%; with MCF7 breast, 113%; with HCT-116 colon, 101%. Further, the growth was 93.4% in the assay on HCC-2998 colon and 102% with KM12 colon.

On to `CCCCN1c2nc3ccccc3cc2Sc2cc3ccccc3nc21`, for which the growth was 13.7% in the assay on T-47D breast; 97.1% with BT-549 breast; 151% in the assay on MDA-MB-435 melanoma; 94.4% in the assay on SW-620 colon; 7.26% (active) in the assay with MCF7 breast; 95.1% with HCT-116 colon. In addition, the figures for the growth in the assay with HCC-2998 colon and in the assay with KM12 colon were 86.5% and 68.3%, respectively.

As for `Cc1n(Cc2ccc3ccccc3c2)cc[n+]1Cc1ccc2ccccc2c1`, the growth was 0.847% (active) with T-47D breast; -13.6% (active) in the assay on BT-549 breast; -14.6% (active) in the assay on MDA-MB-435 melanoma; 18.7% with SW-620 colon; 7.52% (active) in the assay with MCF7 breast; 6.14% (active) with HCT-116 colon. In addition, the growth is 7.45% (active) with HCC-2998 colon and -9.94% (active) with KM12 colon.

Consider `COc1cnc2c(c1)C(=O)c1c-2n(CCCN2CCC(O)CC2)c(=O)c2cc(F)ccc12`, for which the growth in the assay on T-47D breast was -4.28% (active); with BT-549 breast, 0.525% (active); in the assay on MDA-MB-435 melanoma it was 8.13% (active); in the assay on SW-620 colon, 6.58% (active); in the assay on MCF7 breast, 0.145% (active); with HCT-116 colon, -71.7% (active). The growth is 13.5% in the assay with HCC-2998 colon and -6.17% (active) in the assay on KM12 colon.

In the case of `O=C(c1ccccc1)c1ccc(Oc2ccc([N+](=O)[O-])cc2[N+](=O)[O-])cc1`, the growth with T-47D breast is 66.1%; in the assay on BT-549 breast, -1.35% (active); in the assay with MDA-MB-435 melanoma, -43.7% (active); in the assay on SW-620 colon, 3.07% (active); with MCF7 breast, 15.6%; in the assay on HCT-116 colon, -12.8% (active). Besides, the growth is 97.8% in the assay with HCC-2998 colon and -17.8% (active) with KM12 colon.
